Records with an inconclusive call do not appear. Calls of active or inactive are those of the source. Calls come from the whole dose curve; as a rule, active = well fitted cell-killing curve with a large enough effect; inconclusive = small, poorly fitted or top-dose-only effect, or effect the other way; inactive = no such curve, though single readings can be large or run the other way.
Assay: Cell Viability - LYMP2-004 (AID 966); note: nearly all actives have a fitted effect of over 65% in size;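 for activity change, negative = cytotoxicity: plate controls were DMSO only for no effect and tetraoctylammonium bromide control for full effect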
Details: LYMP2-004 lymphoblastoid cell viability, qHTS; series mostly up to 92.2 µM; activity change, negative = cytotoxicity: at the top concentration
Text: NIH Chemical Genomics Center [NCGC]
NIH Molecular Libraries Screening Centers Network [MLSCN]
National Institutes of Environmental Health Sciences [NIEHS]
National Toxicology Program [NTP]
We have developed a 1536-well cell-based assay for quantitative high throughput screening (qHTS) against a number of cell lines to determine in vitro cytotoxicity of small molecules. This particular assay uses a human lymphoblastoid cell line (LYMP2-004) purchased from Coriell Institute for Medical Research.
NCGC Assay Protocol Summary:
The CellTiter-Glo luminescent cell viability assay (Promega) is a homogeneous method to measure the number of viable cells in culture. The end point readout of this assay is based on quantitation of intracellular ATP, an indicator of metabolic activity, using the luciferase reaction. Luciferase catalyzes the oxidation of beetle Luciferin to oxyluciferin and light in the presence of ATP. The luminescent signal is proportional to amount of ATP present.
Using the CellTiter-Glo luminescent cell viability assay, the amount of cellular ATP was measured in the lymphoblastoid cell line with complete culture medium following compound treatment for 24 hours. The assay was performed in opaque white Kalypsys 1536-well plates. In the screen, tetraoctylammonium bromide was used as positive control. Library compounds were measured for their ability to cause acute toxicity in the cell line, as reflected by a decrease in intracellular ATP levels, in a concentration-dependent manner. […] AC50 values were determined from concentration-response data modeled with the standard Hill equation.
qHTS protocol for CellTiter Glo lymphoblastoid cellular assay
[Step] [Parameter] [Value] [Description]
1. Reagent; 5 uL; 2500 lymphoblastoid cells/well
2. Time; 5 hr; 37 C incubation
4. Controls; 23 nL; Tetraoctylammonium bromide 6.4pM to 92 uM
5. Time; 24 hr; 37 C incubation
6. Reagent; 5 uL; CellTiter Glo reagent
7. Time; 30 min; Room Temperature
8. Detection; Luminescence; Viewlux plate reader
Keywords: cell viability, cytotoxicity, lymphoblastoid cell line, luminescence, NTPHTS, NTPHTS_NCGC, NIEHS, DSSTox, MLSMR, MLSCN, NIH Roadmap, qHTS, NCGC
Potency is the fitted concentration of half-maximal effect.

Row | Structure (SMILES) | activity change, negative = cytotoxicity | Potency
1 | O=[N+]([O-])c1c2ccccc2cc2ccccc12 | -3.43% (inactive) | 
2 | OCCCBr | 7.56% (inactive) | 
3 | O=S(=O)(c1ccc(Cl)cc1)c1ccc(Cl)cc1 |  | inactive
4 | CCCCOC(=O)c1ccccc1C(=O)OCc1ccccc1 | 30.8% (inactive) | 
5 | O=C(O)COc1ccccc1 | 2.57% (inactive) | 
6 | CCOP(=O)(NC(C)C)Oc1ccc(SC)c(C)c1 (stereo not given) | -19.9% (inactive) | 
7 | COC(C)(C)CCCC(C)C/C=C/C(C)=C/C(=O)OC(C)C (stereo not given) | -20.6% (inactive) | 
8 | O=[N+]([O-])c1c(Cl)c(Cl)cc(Cl)c1Cl | 5.33% (inactive) | 
9 | c1cc2ccc3cccc4ccc(c1)c2c34 | 21% (inactive) | 
10 | CN(C)[C@@H]1C(=O)C(C(N)=O)=C(O)[C@@]2(O)C(=O)C3=C(O)c4c(O)cccc4[C@@](C)(O)[C@H]3[C@H](O)[C@@H]12 | -1.16% (inactive) | 
11 | Nc1ccc(Sc2ccc(N)cc2)cc1 | -12.5% (inactive) | 
12 | CC(C)(O)C(=O)Nc1ccc([N+](=O)[O-])c(C(F)(F)F)c1 | -4.95% (inactive) | 
13 | CCCCC(CC)COC(=O)c1ccccc1C(=O)OCC(CC)CCCC (stereo not given) | 15.4% (inactive) | 
14 | Nc1ccc([N+](=O)[O-])cc1 | 20.2% (inactive) | 
15 | CC(=O)[O][Hg][c]1ccccc1 |  | 1 µM (active)
16 | C1CCC(NC2CCCCC2)CC1 |  | inactive
17 | CCOCCOC(C)=O | 5.3% (inactive) | 
18 | Cc1cc(O)ccc1Cl | 8.32% (inactive) | 
19 | O=[N+]([O-])c1cc([N+](=O)[O-])c2ccccc2c1 | -9.64% (inactive) | 
20 | CN(C)NC(=O)CCC(=O)O | -3.42% (inactive) | 
21 | COc1ccc(C(c2ccc(OC)cc2)C(Cl)(Cl)Cl)cc1 |  | inactive
22 | CCCCCCCCc1ccc(O)cc1 | -49.4% (inactive) | 
23 | O=C(O)C(Cl)Cl | 7.83% (inactive) | 
24 | Nc1ccc(Cl)cc1 | -2.92% (inactive) | 
25 | C=CC(=O)NCNC(=O)C=C | -15.2% (inactive) | 
